The values below come from PubChem BioAssay (NCI).

What all share (test): NCI-60 one-dose screen, 48 h (100 = growth as untreated, 0 = no growth, -100 = all killed)
What all share (conditions): 10 µM

Experiment [1] relates to NCI-H23 lung.
For experiment [2], the system named is NCI-H226 lung.
Experiment [3] relates to NCI-H322M lung.
For experiment [4], the system named is HOP-62 NSCLC.
Experiment [5] deals with NCI-H460 lung.
The test system of experiment [6] is NCI-H522 lung.
Experiment [7] deals with A549/ATCC NSCLC.
The test system of experiment [8] is 786-0 renal.
The test system of experiment [9] is COLO 205 colon.
In experiment [10] the test system is DU-145 prostate.

The panel holds about 83,000 compounds, 20% with a hit somewhere; the sample as a whole holds those more often.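 Step 1: grow cells in 96-well plates. Step 2: add test compound at a single concentration. Step 3: incubate 48 h. Step 4: record percent growth.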 Values without a mark were called inactive. Active and inactive are the calls of the source. Rule for the calls: active = growth percent below 10; inactive = the rest.

With `Clc1ccc(-c2cn(-c3ccccc3)c(-c3ccccc3)n2)c(Cl)c1`, the growth in [1] was 67.6%; in experiment [2], 40.7%; in experiment [3] it was -17% (active); in experiment [4] it was 31.6%; in experiment [5] it was -100% (active); in [6], 42.6%. For the same compound, the growth was -8.47% (active) in experiment [7], -50.3% (active) in [8], -64.3% (active) in experiment [9] and -89.7% (active) in experiment [10].
As for `COc1ccc(C2=NN(C(=O)c3ccc(S(C)(=O)=O)cc3)C(c3ccc(OC)c(OC)c3)C2)c(OC)c1` (stereo not given), the growth in experiment [1] is 104%; in experiment [2] it was 85.5%; in [3] it was 93.9%; in [4], 74.4%; in experiment [5], 107%; in [6] it was 86.6%. Also, the growth in experiment [7] was 91.7%; in experiment [8], 99.8%; in [9], 111%; in experiment [10] it was 98%.
In the case of `CN(C)CCN=c1nc2c(c(N)n1-c1ccccc1)c(=S)n(-c1ccccc1)c(=S)n2-c1ccccc1`, the growth in experiment [1] was 67.6%; in [2], 82.3%; in [3] it was 58.5%; in experiment [4], 6.19% (active); in experiment [5] it was 3.8% (active); in [6], 34.2%. Also, the growth in experiment [7] was 35.3%; in experiment [8], -83.5% (active); in experiment [9], 6.65% (active); in [10] it was 45%.
Turning to `O=c1cc(-c2ccccc2)[nH]n1-c1nc2ccccc2[nH]1`, the growth in experiment [1] is 56.1%; in experiment [2], 67.7%; in experiment [3], 49.9%; in experiment [4], 48%; in experiment [5] it was 20.7%; in experiment [6], 21.6%. Besides, the growth in [7] was 30.7%; in experiment [8] it was 50.1%; in experiment [9], 106%; in experiment [10], 61.1%.
Take `COc1cc(C(=O)N2CCN(c3ccccc3OC)CC2)c(N)cc1OCCCN1CCN(c2ccccc2OC)CC1`: the growth in [1] was 69.8%; in experiment [2], 84.6%; in [3] it was 100%; in [4], 93.2%; in experiment [5], 108%; in experiment [6] it was 79.4%. The growth was 92.7% in experiment [7], 96% in experiment [8], 85.9% in [9] and 103% in experiment [10].
As to `Nc1nc(N)c(NC(=O)CNc2ccc(C(=O)O)cc2)c(N)n1`, the growth in [1] is 112%; in [2] it was 98%; in experiment [3] it was 106%; in experiment [4], 107%; in experiment [5] it was 110%; in experiment [6], 92%. In addition, the growth in experiment [7] was 102%; in experiment [8], 107%; in [9], 110%; in experiment [10] it was 121%.
Take `Cc1cc(=O)[nH]c(N/N=C/c2ccccc2O)n1`: the growth is 78.6% in experiment [1]; 91% in experiment [2]; -5.84% (active) in [3]; 61.3% in [4]; 23.3% in experiment [5]; 77.3% in experiment [6]. Moreover, the growth was 33.1% in [7], 93.4% in [8], 49.2% in experiment [9] and 78.8% in experiment [10].
On to `NC(=S)N=Nc1c(O)c2ccccc2c2ccccc12`, for which the growth in experiment [1] is 6.64% (active); in experiment [2], 94.2%; in experiment [3] it was 82.3%; in experiment [4], 29.8%; in [5], 51.9%; in [6] it was 44.8%. Moreover, the growth in experiment [7] is 23.7%; in experiment [8], 101%; in experiment [9], 92.3%; in experiment [10] it was -8.94% (active).
Turning to `CCC(=O)N1C/C(=C/c2ccc(Cl)cc2)C(=O)/C(=C/c2ccc(Cl)cc2)C1`, the growth in [1] was -25.6% (active); in experiment [2], -53.9% (active); in [3], -16.6% (active); in experiment [4] it was -53% (active); in experiment [5], -13.8% (active); in [6], -58.7% (active). For the same compound, the growth was -26.7% (active) in experiment [7], -69% (active) in [8], -76.5% (active) in experiment [9] and -41.6% (active) in experiment [10].
As to `CCOC(=O)N1C/C(=C/c2ccc(Cl)cc2)C(=O)/C(=C/c2ccc(Cl)cc2)C1`, the growth is 72.1% in experiment [1]; 39.3% in [2]; 79.2% in experiment [3]; 64.7% in [4]; 77.8% in experiment [5]; 65.5% in experiment [6]. For the same compound, the growth is 61.1% in [7], 65.6% in [8], 45.3% in experiment [9] and 46.3% in experiment [10].
On to `COc1ccc2c(c1)C(=O)c1c-2c(OCCN(C)C)nc2cc(OC)c(OC)cc12`, for which the growth in [1] was 53.1%; in experiment [2], 58%; in [3], 57.2%; in experiment [4], 36.1%; in experiment [5], 36.6%; in [6] it was 42.1%. Further, the growth is 47.8% in [7], 79.1% in experiment [8], 66.5% in [9] and 52% in experiment [10].
Consider `CC/C(=C(/c1ccc(OCCN(C)C)cc1)c1ccc(OC(=O)CCCCC(=O)c2c(C)[nH]c(/C=C3\N=C(c4ccc[nH]4)C=C3OC)c2C)cc1)c1ccccc1`, for which the growth in experiment [1] was 86.7%; in experiment [2], 54.4%; in [3], 72.2%; in experiment [4], 77.9%; in experiment [5], 61.2%; in [6], 4.55% (active). The growth in experiment [7] is 52.4%; in [8] it was 67.4%; in experiment [9] it was 72%; in experiment [10], 34.2%.
On to `C[C@]12CC[C@@H]3c4ccc(O)cc4C[C@@H](O)[C@H]3[C@@H]1CC[C@@H]2O`, for which the growth in experiment [1] was 110%; in [2], 101%; in experiment [3], 102%; in [4], 108%; in experiment [5], 108%; in experiment [6], 106%. The growth in [7] is 94.6%; in experiment [8], 105%; in experiment [9], 119%; in [10] it was 110%.
